# Screening data: PubChem BioAssay, National Center for Advancing Translational Sciences (NCATS)
# GLP1R cytotox: qHTS of GLP-1 Receptor Inverse Agonists: Cytotox Screen. Potency, µM (highest dose often 38.3 µM), hits mostly inhibitors. HEK293 cAMP-luciferase reporter cells, luminescence, 24 h. actives 0.13% (n = 410,000);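 note: loss of luciferase light is scored as toxicity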
#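 To flag toxic compounds, the library was rerun on cells for 24 hr at 37 deg C and 5% CO2. Viability-linked luminescence was captured 12 min after adding luciferase detection reagent.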
# GLP1R inv ag: qHTS of GLP-1 Receptor Inverse Agonists (Inhibition Mode); HEK293 GLP-1R CRE-luciferase, luminescence, 24 h; GLP-1R form is constitutively active; Potency, µM (highest dose often 38.3 µM), hits mostly inhibitors; actives 1.6% (n = 410,000); note: nearly all actives have a fitted effect of over 55% in size
# Target sequence (P43220 whole entry, looked up): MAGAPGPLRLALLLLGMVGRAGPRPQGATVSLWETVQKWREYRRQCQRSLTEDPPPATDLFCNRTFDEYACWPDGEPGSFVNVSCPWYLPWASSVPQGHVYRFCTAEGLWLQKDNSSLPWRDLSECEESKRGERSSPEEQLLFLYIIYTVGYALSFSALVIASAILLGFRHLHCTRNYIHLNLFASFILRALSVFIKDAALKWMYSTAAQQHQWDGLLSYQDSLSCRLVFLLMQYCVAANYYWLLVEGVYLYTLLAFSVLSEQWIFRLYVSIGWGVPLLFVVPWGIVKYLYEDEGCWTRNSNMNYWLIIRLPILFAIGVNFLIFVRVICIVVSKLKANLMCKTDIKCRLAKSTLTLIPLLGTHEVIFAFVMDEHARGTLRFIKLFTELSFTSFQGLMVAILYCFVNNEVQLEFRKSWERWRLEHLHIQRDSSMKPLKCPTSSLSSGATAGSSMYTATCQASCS
#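 HEK293 cells stably co-expressing a cAMP-responsive luciferase reporter and constitutively active GLP-1R were seeded, incubated 12 h, then exposed to compounds for 24 h at 37 C. Luminescence was read 12 min after detection reagent; inverse agonists lower signal.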
# PTHR1 agonist: qHTS for PTHR1 Agonists: Primary Screen. Potency, µM (highest dose often 115 µM), usual class: activators. AID 743266, 2014. actives 0.075% (n = 410,000). HEK293 GP2 PTHR1 cells, GloSensor cAMP luminescence, 1 h. Parathyroid hormone/parathyroid hormone-related peptide receptor (Homo sapiens), Q03431; note: nearly all actives have a fitted effect of over 55% in size
#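 HEK-293-derived GP2 cells expressing PTHR1 and a GloSensor cAMP reporter, 3,000/well, plated overnight, given luciferin plus IBMX (each 0.5 mM as added) for 1 h at 37 °C, then compound for 1 h at 37 °C. Luminescence was read after 15 min at room temperature.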
# RGS4 inhibitor: Inhibitors of Regulator of G Protein Signaling (RGS) 4: qHTS. Regulator of G-protein signaling 4 (Homo sapiens), P49798. Transcreener GDP fluorescence polarization, RGS4-accelerated GTP hydrolysis. Potency, µM (doses to about 114 µM), hits mostly inhibitors. actives 0.039% (n = 390,000). AID 504845, 2011; note: nearly all actives have a fitted effect of over 75% in size
# Target sequence (P49798 whole entry, looked up): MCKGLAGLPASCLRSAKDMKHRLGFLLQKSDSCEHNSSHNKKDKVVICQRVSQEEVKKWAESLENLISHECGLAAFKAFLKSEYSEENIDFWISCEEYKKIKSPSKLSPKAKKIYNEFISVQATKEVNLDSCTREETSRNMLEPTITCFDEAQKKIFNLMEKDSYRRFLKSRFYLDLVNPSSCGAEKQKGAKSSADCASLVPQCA
#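 MLSMR compounds (23 nl, pin-transferred) preincubated 10 min at room temperature with a 500nM (2x) first reagent, then RGS4 at 900nM (2x) plus Transcreener GDP mix added; fluorescence polarization (620/688 nm) read before and after 90 min at 30 °C.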
# GLP-1R agonist: qHTS of GLP-1 Receptor Agonists; Potency, µM (series often up to 45.6 µM), actives largely listed as activators; AID 624172, 2012; actives 0.007% (n = 380,000); HEK293 GLP-1R CRE-luciferase, luminescence, 4-6 h; cells express a hypersensitive GLP-1R form
# A number is an active result; . = inactive; ? = inconclusive; / = not tested or not shown; [ ] = remark or other dose. Hits are enriched below; roughly 1.7% of the tested compounds scored in any of these assays. Calls come from the whole dose curve; as a rule, active = well fitted curve in the direction sought with a large enough effect; inconclusive = small, poorly fitted or top-dose-only effect, or another doubt; inactive = no such curve, though single readings can be large; an effect the other way counts as inactive or inconclusive.
SMILES,GLP1R cytotox,GLP1R inv ag,PTHR1 agonist,RGS4 inhibitor,GLP-1R agonist
COc1ccc(C(OCC(O)CNC(C)c2ccccc2)c2ccc(OC)cc2)cc1 (stereo not given),?,10µM,.,.,.
CN(Cc1nc(-c2ccc(Cl)cc2)no1)C(=O)CCN1C(=O)[C@H]2CC=CC[C@H]2C1=O,.,2µM,.,.,.
CC[C@H](C)[C@@H](CN[C@H](CCCCNC)CNC)NCC1CCCC1,.,.,.,.,.
S=C(Nc1ccc(Oc2ccccc2)cc1)NC1CCCCC1,.,?,.,.,.
O=C(Nc1ccc(Cl)c(Cl)c1)C1=Cc2ccccc2OC1,.,10µM,.,.,.
COc1ccccc1-c1cc(NC(=O)COc2ccc(C)c(C)c2)n(-c2ccccc2)n1,.,.,.,.,/
CS(=O)(=O)N1CCN(c2ccc(NC(=O)c3ccc(-c4ccc(Cl)cc4)o3)cc2)CC1,.,.,.,.,.
OC(CNCCc1ccc(Cl)cc1)COc1cc(Cl)ccc1Cl (stereo not given),?,10µM,.,.,.
O=C(c1cccc(Br)c1)c1cn(-c2ccccc2)nc1C(=O)c1ccccc1,.,3.5µM,.,.,.
COc1ccc(CCNc2oc(COc3ccccc3)nc2C#N)cc1,.,?,.,.,.
COc1cccc(C(=O)N2CCC[C@H]2C(=O)N2CCC[C@H]2C(=O)N[C@H](C)c2ccccc2)c1,.,.,.,/,.
CN(C)CCN(C(=O)c1ccc(S(=O)(=O)N2CCCC2)cc1)c1nc2ccc(Br)cc2s1,.,5.6µM,.,.,.
Cc1cn2c(=O)cc(COc3ccc(NC(=O)c4ccccc4C)cc3)nc2s1,.,.,.,.,.
COc1cccc(OC)c1OCCCCCCN1CCN(C)CC1,.,.,.,.,.
COc1ccc(NC(=O)CN2C(=O)NC(C)(Cc3ccc(OC)c(OC)c3)C2=O)cc1 (stereo not given),.,.,.,/,.
COc1cc2c(cc1Cl)/C(=C\CCN(C)C)c1ccccc1S2,?,10µM,.,.,.
COc1ccc(N(CC(=O)NC2CC3CCC2C3)S(=O)(=O)c2ccc(C)cc2)cc1OC (stereo not given),.,.,.,.,.
COCCCNc1nc2c(-c3cccc(Br)c3)nnn2c2ccccc12,.,.,.,.,.
CN1C(=O)Cc2cc(S(=O)(=O)NCc3ccc(Cl)cc3)ccc21,.,.,.,.,/
C[C@](N)(Cc1ccc(O)cc1)C(=O)O,/,/,/,.,.
CSc1cccc(Nc2cc(C(=O)NCCc3ccc(Cl)cc3)c3ccccc3n2)c1,.,5µM,.,?,.
C[C@H](NC(=O)[C@@H]1CCCN1C(=O)[C@@H]1CCCN1C(=O)c1ccc(Cl)cc1)c1ccccc1,.,.,.,/,.
O=C(CC1C(=O)NCCN1C(=O)Nc1ccc(Cl)cc1)Nc1ccc(F)cc1 (stereo not given),.,11.2µM,.,.,.
Cc1ccc(NC(=O)c2sc3nc(C)nc(N4CCN(c5ccccn5)CC4)c3c2C)c(C)c1,.,11.2µM,.,.,.
C[C@H](CO)N1C[C@H](C)[C@H](CN(C)Cc2ccccc2)Oc2ccc(NC(=O)Nc3ccc(F)cc3)cc2C1=O,.,11µM,.,.,.
SMILES,GLP1R cytotox,GLP1R inv ag,PTHR1 agonist,RGS4 inhibitor,GLP-1R agonist
COc1cccc2nc3c(C(=O)NCCN(C)C)cccc3cc12,.,13µM,.,.,.
ON=C1c2cc(OCCN3CCCCC3)ccc2-c2ccc(OCCN3CCCCC3)cc21,3.5µM,13µM,.,?,.
COc1ccc(S(=O)(=O)N2CC3CCCN3c3ccc(C(F)(F)F)cc32)cc1 (stereo not given),.,.,.,.,.
CCc1nn2cc(-c3ccccc3)nc2s1,.,5.62µM,.,.,.
COc1ccccc1CNC(=O)c1cc2cccc3c2n1CC(C)S3 (stereo not given),.,?,.,?,/
Cc1ccc(CN(Cc2ccco2)C(=O)COc2ccc(Cl)cc2Cl)cc1,.,?,.,.,/
Oc1ccccc1N1CCN(c2ncnc3scc(-c4ccc(F)cc4)c23)CC1,.,?,.,.,.
Cc1ccc(CN(Cc2ccco2)C(=O)c2oc3cc(Br)ccc3c2C)cc1,.,?,.,.,/
CN(c1ccccc1)S(=O)(=O)c1ccc(Cl)nc1,.,.,.,.,.
CC(=O)O[C@H]1C[C@@H]2CC[C@@H]3[C@H](CC[C@]4(C)[C@H](OC(C)=O)[C@@H](N5CC[N+](C)(C)CC5)C[C@@H]34)[C@@]2(C)C[C@@H]1N1CC[N+](C)(C)CC1,/,/,/,/,.
CC(=O)NCCC(=O)N1CCc2c([nH]c3ccccc23)C1c1cccc(Cl)c1 (stereo not given),.,5µM,.,.,.
CN1CCN(CCOC2Cc3ccccc3Sc3ccc(Cl)cc32)CC1 (stereo not given),?,8.9µM,?,.,.
COc1ccccc1CN1CCC(CNS(=O)(=O)c2cc(-c3cc(C)no3)ccc2OC)CC1,.,11µM,.,.,.
CCCCCCC(NC(=O)c1ccc(C)cc1)C(=O)O (stereo not given),.,.,.,.,.
COc1cc(C)c(Cl)c(C)c1S(=O)(=O)NC1CC(C)(C)NC(C)(C)C1,.,5.6µM,.,.,.
COc1ccc(-c2csc3ncnc(Oc4cccc5ccc(C)nc45)c23)cc1,.,10µM,.,.,.
O=C(CSc1nc(-c2ccccc2)cc(C(F)(F)F)n1)c1cccc([N+](=O)[O-])c1,.,?,.,.,.
CN(C)CCN(C(=O)c1ccc2ccccc2c1)c1nc2cc3c(cc2s1)OCCO3,.,?,.,.,.
COc1ccc(C(=O)NC(=S)Nc2ccc(S(N)(=O)=O)cc2)cc1,.,.,.,.,.
Cc1cccc(CNC(=O)C2CCC(=O)N(CC3CCCCC3)C2)c1 (stereo not given),.,.,.,/,.
C(=C\c1ccccc1)/CSc1nnc(-c2ccccc2)n1Cc1ccco1,.,7.08µM,.,.,.
NCCSc1c(-c2ccc(F)cc2)[nH]c2ccccc12,.,10µM,.,.,.
O=C(Nc1cccc(C(F)(F)F)c1)Nc1ccc2snnc2c1,.,11µM,.,.,.
CN(C)S(=O)(=O)N(CC(=O)Nc1ccc(Br)cc1F)c1ccccc1,.,?,.,.,.
COc1cc(C(=O)N(Cc2ccccc2)c2cccc(C)c2)ccc1OC(F)F,.,11µM,.,.,.
CC(C)N(CC#CCC(O)(c1ccccc1)c1ccccc1)CCO,.,10µM,.,.,.
